“And” between values parts separate entries of the source, which are not always exact repeats. Equal values may be shown once. The source made the active and inactive calls. The calls were made as follows: active = hit-call score of the fitted dose curve at least 0.9, where 1 is the maximum; inactive = score below 0.9.

Read-out in the first assay: Lipoprotein lipase (LPL), LPL (gene 4023)
Nature of the assay: LTEA_HepaRG_LPL: Life Technologies and Expression Analysis (LTEA) Assay for Lipoprotein lipase (LPL) using HepaRG (AID 2283515). The note with it: mRNA level, 48 h; actives raise or lower the signal. In a few lines:
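Differentiated human HepaRG cells in serum-free induction medium were exposed in duplicate for 48 h to eight half-log concentrations (top 100 uM) in 0.5% DMSO. LPL mRNA was quantified by TaqMan qRT-PCR, normalized to ACTB, GAPDH and POLR2A.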
In the case of `O=C(c1ccccc1)C1CCCCC1`, the compound was classed as inactive. On the same count and under the same terms, in the case of `COc1c(Cl)ccc(Cl)c1C(=O)O` it was “inactive”; in that of `CC(=O)[C@H]1CC[C@H]2[C@@H]3CCC4=CC(=O)CC[C@]4(C)[C@H]3CC[C@]12C`, “inactive”. On the same count and under the same terms, in the case of `CC1(C)C(C=C(Cl)Cl)C1C(=O)OCc1cccc(Oc2ccccc2)c1` (stereo unspecified) it was “inactive”. On to `S=C(S)NCCNC(=S)S.[Mn+2].[S-]C([S-])=NCCN=C([S-])[S-].[Zn+2]`, for which the AC50 is 1.11 µM (active) and 1.17 µM (active) and 2.99 µM (active).

Read-out in a further assay: MicroRNA 122 (MIR122), gene 406906
The experiment in a line: LTEA_HepaRG_MIR122: Life Technologies and Expression Analysis (LTEA) Assay for MicroRNA 122 (MIR122) using HepaRG (AID 2283516). Also: the transcript read is the microRNA miR-122. The note with it: mRNA level, 48 h; actives raise or lower the signal. Put shortly: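 Differentiated human HepaRG cells in serum-free induction medium exposed 48 h to 8 half-log concentrations from 100 uM in 0.5% DMSO, duplicate. MIR122 quantified by Fluidigm TaqMan qRT-PCR, normalised to ACTB, GAPDH, POLR2A; fold change fitted bidirectionally versus DMSO.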
Turning to `CSC(=O)c1cccc2nnsc12`, the outcome was inactive.

`c1ccc(Nc2ccccc2)cc1`: the outcome was inactive. Turning to `CCOC(=O)NCCOc1ccc(Oc2ccccc2)cc1`, the AC50 was 75.3 µM (active).

For `CC(C)(c1ccc(O)cc1)c1ccc(O)cc1`, the compound was called inactive. Turning to `Oc1ccc(C(c2ccc(O)cc2)C(Cl)(Cl)Cl)cc1`, the AC50 was 87.5 µM (active). With `CCOC(=O)c1ccc(O)cc1`, the result was inactive. `CCCCCOC(=O)COc1cc(N2C(=O)C3=C(CCCC3)C2=O)c(F)cc1Cl`: the outcome was inactive.

In the case of `C[C@]12CC[C@@H]3c4ccc(O)cc4C[C@@H](CCCCCCCCCS(=O)CCCC(F)(F)C(F)(F)F)[C@H]3[C@@H]1CC[C@@H]2O` (stereo partly specified), the concentration at half-maximal activity (AC50) was 28.7 µM (active). For the compound `CCCCCCC(C)OC(=O)COc1nc(F)c(Cl)c(N)c1Cl` (stereo unspecified), the compound was classed as inactive.

Consider `N[C@@H](Cc1cc(I)c(Oc2ccc(O)c(I)c2)c(I)c1)C(=O)O`, for which the result was inactive.

On to `CCNc1nc(N)nc(Cl)n1`, for which the call was inactive. The same measure, in the same setting: in the case of `COCCO` it was “inactive”; in that of `CCN(Cc1c(F)cccc1Cl)c1c([N+](=O)[O-])cc(C(F)(F)F)cc1[N+](=O)[O-]`, “inactive”; in that of `CN(C)C(=O)Nc1ccc(Cl)c(Cl)c1`, “inactive”.

In the case of `CCCCOCCOCCOCc1cc2c(cc1CCC)OCO2`, the compound was classed as inactive. On to `CCOC(=O)C(C)Oc1ccc(Oc2cnc3cc(Cl)ccc3n2)cc1` (stereo unspecified), for which the outcome was inactive. Take `CCSC(=O)N(CC(C)C)CC(C)C`: the compound was called inactive. As for `COC(=O)CSc1cc(N=c2sc(=O)n3n2CCCC3)c(F)cc1Cl`, the compound was classed as inactive. For the compound `c1ccc2[nH]c(-c3cscn3)nc2c1`, the result was inactive. Same read-out and setting: in the case of `CCCCC(CC)COC(=O)c1ccccc1C(=O)O` (stereo unspecified) it was “inactive”; in that of `CCOC(=O)C(C)Oc1ccc(Oc2nc3ccc(Cl)cc3o2)cc1` (stereo unspecified), “inactive”. `O=C(c1ccccc1)C1CCCCC1`: the outcome was inactive.

With `COc1c(Cl)ccc(Cl)c1C(=O)O`, the outcome was inactive. As for `CC(=O)[C@H]1CC[C@H]2[C@@H]3CCC4=CC(=O)CC[C@]4(C)[C@H]3CC[C@]12C`, the AC50 is 32.3 µM (active). Regarding `CC1(C)C(C=C(Cl)Cl)C1C(=O)OCc1cccc(Oc2ccccc2)c1` (stereo unspecified), the outcome was inactive. As for `S=C(S)NCCNC(=S)S.[Mn+2].[S-]C([S-])=NCCN=C([S-])[S-].[Zn+2]`, the AC50 was 780 nM (active) and 954 nM (active) and 816 nM (active).

The AC50 is the midpoint of the concentration-response curve, whichever way the signal moves.

The values are drawn from PubChem BioAssay (EPA / NIEHS).
